Hedgehog inh – blocks Sonic Hedgehog signaling | Shh-LIGHT2 Gli-luciferase reporter, 30 h | inhibition, % (no concentration beside the values) | actives 2.1% (n = 22,000);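 active means mean inhibition across valid replicates above about 65%, limit read from the data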;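 further: pathway switched on by Shh-conditioned medium diluted 1 in 25 in low serum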
NOMO-1 viab – STK33 inhibitor candidate reducing NOMO-1 cell viability | NOMO-1 AML viability, CellTiter-Glo luminescence, 72 h | inhibition, % (concentration not given with the values) | actives 7.5% (n = 37,000); in the data active means inhibition above about 80%
PD-1 reversal – activators reversing PD-1 mediated T-cell inhibition; 29,000 tested, under 10 active; activation, % (test concentration not listed); primary human CD4 T cells, PD-L1 beads, CellTiter-Glo 96 h; call rule not given here
MITF inhib – MITF inhibition. TRPM1 promoter luciferase, luminescence, 24 h. actives 0.28% (n = 37,000). AID 2240. inhibition, % (test concentration not listed); in the data active means inhibition above about 85%;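 further: human melanocyte line stably carrying TRPM1 promoter luciferase reporter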
A number is an active result; n = inactive; u = inconclusive; x = not tested or not shown. Shown are actives, neighbours in structure and some others; about 7.8% of the full set was active somewhere.

SMILES	Hedgehog inh	NOMO-1 viab	PD-1 reversal	MITF inhib
COc1ccc(C(Nc2ccccn2)c2ccc3ccc(C)nc3c2O)cc1C (configuration not stated)	x	n	n	n
CSc1ccc(N=CN2C(=O)c3ccccc3C2=O)cc1	n	n	n	n
O=C(CCc1ccc(O)cc1)CC(CCc1ccc(O)cc1)O[C@@H]1OC[C@@H](O)[C@H](O)[C@H]1O (some centres not stated)	n	112.6	n	n
C[C@H]1CN([C@@H](C)CO)C(=O)Cc2cc(NS(=O)(=O)c3ccc(Cl)cc3)ccc2O[C@H]1CN(C)Cc1ccc(-c2ccccc2)cc1	n	111	n	n
O=C1CCCC2=C1C(c1ccccc1Cl)N=C(Nc1nc3ccccc3s1)N2 (configuration not stated)	n	116	n	n
O=C(O)CCc1ccc(-c2ccc(F)cc2)n1-c1cccc(C(=O)O)c1	x	n	n	n
CSc1sc(/C(C)=N\O)c2c1/C(=N\O)CC(C)(C)C2	x	n	n	n
O=C(CSc1nc2ccccc2[nH]1)Nc1cccc2ccccc12	x	n	n	n
COc1ccc(CN(C)C[C@H]2Oc3ccc(NC(=O)Nc4ccc(C(F)(F)F)cc4)cc3CC(=O)N([C@@H](C)CO)C[C@H]2C)cc1	x	124.0	x	n
COc1ccc(I)cc1C(Nc1cc(C)ccn1)c1ccc2cccnc2c1O (configuration not stated)	x	111	n	n
C[C@@H]1CN([C@@H](C)CO)C(=O)c2cc(NC(=O)c3ccncc3)ccc2O[C@@H]1CN(C)Cc1ccc(Oc2ccccc2)cc1	84	n	n	n
Cc1cccc(OCC(=O)Nc2cc(-c3nc4cc(Cl)ccc4o3)ccc2C)c1	x	103	n	n
O=C(Cn1c(=O)oc2ccccc21)Nc1ccc2c(c1)oc1ccccc12	x	n	n	n
C[C@@H]1CN([C@@H](C)CO)C(=O)c2cccc(NC(=O)C3CC3)c2O[C@@H]1CN(C)Cc1ccc(C(=O)Nc2ccccc2N)cc1	x	128.1	n	n
C[C@H]1CN([C@@H](C)CO)C(=O)Cc2cc(NC(=O)C3CCCCC3)ccc2O[C@H]1CN(C)Cc1ccc(Oc2ccccc2)cc1	n	n	n	n
O=C1CCC(=O)N1CN(C(=O)C(F)(F)F)c1ccccc1	x	n	n	n
Cc1ccnc(NC(c2ccc([N+](=O)[O-])cc2)c2ccc3ccc(C)nc3c2O)c1 (configuration not stated)	x	118	x	n
COc1ccc(NC(=O)Nc2ccc3c(c2)C(=O)N([C@H](C)CO)C[C@@H](C)[C@@H](CN(C)Cc2ccc(Oc4ccccc4)cc2)O3)cc1	95.6	122.1	x	n
C[C@@H]1CN([C@H](C)CO)C(=O)Cc2cc(NC(=O)C3CCCCC3)ccc2O[C@@H]1CN(C)Cc1ccc(Cl)c(Cl)c1	n	114	n	n
O=C(/C=C/CCc1ccccc1)CCc1ccccc1	n	121.3	n	n
COc1ccc(NC(=O)Nc2ccc3c(c2)CC(=O)N([C@H](C)CO)C[C@@H](C)[C@@H](CN(C)Cc2ccc(C(F)(F)F)cc2)O3)cc1	u	90.2	x	n
O=c1cc(-c2ccc(O)c(O)c2)c2c(O[C@@H]3O[C@H](CO)[C@@H](O)[C@H](O)[C@H]3O)cc(O)cc2o1	n	n	n	n
C[C@H]1CN([C@@H](C)CO)C(=O)c2cc(NC(=O)C3CCCCC3)ccc2O[C@@H]1CN(C)Cc1ccc(-c2ccccc2)cc1	n	100	n	n
COC(=O)C1=C2C(=O)c3c(O)cc(CO)cc3OC2C(O)C=C1 (configuration not stated)	n	108	n	n
O=C(Oc1ccc2cc(OC(=O)c3ccccc3)ccc2c1)c1ccccc1	x	n	n	n
SMILES	Hedgehog inh	NOMO-1 viab	PD-1 reversal	MITF inhib
C[C@@H]1CN([C@H](C)CO)C(=O)Cc2cc(NC(=O)C3CCCCC3)ccc2O[C@H]1CN(C)Cc1ccc(Oc2ccccc2)cc1	n	81	x	n
Cc1cc2nc(-c3ccc(C)c(NC(=O)COc4ccc([N+](=O)[O-])cc4)c3)oc2cc1C	x	94	n	n
N#C/C(=C\c1ccc(Cl)cc1)c1ccccc1	n	n	n	n
O=C(Nc1ccccc1)c1cc([N+](=O)[O-])ccc1Cl	n	118	n	n
CN(C)CCNc1cc(-c2cccnc2)nc2ccccc12	n	n	n	n
CSc1cc(C(F)(F)F)c(C(=O)Nc2c(C)cccc2C)cn1	n	n	n	n
CCOC(=O)c1nc2ccccc2c(=O)n1/N=C/c1cc(Cl)cc(Cl)c1O	n	101.4	n	n
C[C@H](CO)N1C[C@H](C)[C@H](CN(C)Cc2ccc(Oc3ccccc3)cc2)Oc2ccc(NC(=O)c3ccncc3)cc2C1=O	n	n	n	n
COc1cc2nc(N3CCN(C(=O)c4ccco4)CC3)nc(N)c2cc1OC	n	95	n	n
COC(=O)c1cn(CC(=O)NCC2CCCO2)c2ccccc12 (configuration not stated)	x	n	n	n
Nc1nnnn1/N=C1/C(=O)Nc2ccc(Br)cc21	n	n	n	n
COc1ccc(NC(=O)Nc2cccc3c2O[C@@H](CN(C)Cc2ccccc2)[C@@H](C)CN([C@@H](C)CO)C3=O)cc1	n	n	n	n
CC[n+]1ccc(C)c2cc(C(F)(F)F)ccc21	x	n	n	n
Oc1ccc(CCCCC(CCc2ccc(O)cc2)O[C@@H]2OC[C@@H](O)[C@H](O)[C@H]2O)cc1 (some centres not stated)	n	x	x	x
CS(=O)(=O)N(CC(=O)Nc1ccc(Oc2ccccc2)cc1)c1ccc(F)c(Cl)c1	x	n	n	n
Cc1[nH]c2ccccc2c1Sc1ccccc1	70.6	140.8	n	n
COc1ccc(/C=C2\Cc3ccccc3C2=O)cc1	x	n	n	n
COC(=O)c1cccc2oc3cc(CO)cc(O)c3c(=O)c12	n	n	n	n
Cc1noc(C)c1NC(=O)Nc1ccc2c(c1)CC(=O)N([C@@H](C)CO)C[C@H](C)[C@H](CN(C)Cc1ccc(-c3ccccc3)cc1)O2	n	99	n	n
CCCNC(=O)Nc1ccc(N2CCC(C(F)(F)F)CC2)nc1	n	n	n	n
COC(=O)c1c[nH]c(=S)n1C	n	n	n	n
CC(C)(C)c1ccc(NC(=O)c2cnccn2)cc1	n	n	n	n
O=C(Cc1ccccc1)c1ccccc1C(=O)NCc1cccs1	n	n	n	n
CCOC(=O)c1oc2ccccc2c1NC(=O)CCN1CCCCC1	x	n	n	n
Cc1nnsc1C(=O)Nc1cccnc1	n	n	n	n
C[C@@H]1CN([C@H](C)CO)C(=O)c2cc(NC(=O)c3ccncc3)ccc2O[C@H]1CN(C)Cc1ccc(-c2ccccc2)cc1	89	93	n	n

Bioassay records deposited in PubChem BioAssay by Broad Institute.
